Measurements: PubChem BioAssay (Tox21)
Active and inactive are the calls of the source. The call rests on the fitted dose curve; in most records, active means well fitted curve in the direction sought with a large enough effect in the repeat runs; inconclusive means weak or mixed curves; inactive means flat fitted curve, though single readings scatter.

Assay: qHTS assay to test for compound auto fluorescence at 535 nm (green) in HEK293 cells (AID 720680)
Conditions: green autofluorescence 485/535 nm; series mostly up to 91.3 µM

Compound | outcome
Cc1cc(O)cc(C)c1Cl | inactive
COCC(=O)O | inactive
O=Nc1ccc(O)cc1 | inactive
Oc1ccc(OCc2ccccc2)cc1 | inactive
CC(C)Cc1ccccc1 | inactive
CN(C)c1cccc(O)c1 | inactive
CCOC(=O)C1OC1c1ccccc1 (centres undefined) | inactive
Cc1cc(NS(=O)(=O)c2ccc(N)cc2)no1 | inactive
CC1COc2ccccc2N1C(=O)C(Cl)Cl (centres undefined) | inactive
CCc1ccc(O)cc1 | inactive
OC1CCCC1 | inactive
CCCCNC(N)=O | inactive
CS(=O)(=O)c1ccc([C@@H](O)[C@@H](CO)NC(=O)C(Cl)Cl)cc1 | inactive
Clc1cc(Cl)c(Cl)cc1Cl | inactive
CC(C)(C)C(=O)C1C(=O)c2ccccc2C1=O | inactive
CC(=O)Nc1ccc(C(=O)O)cc1 | inactive
CCCCCCCCCCCCN | inactive
CCCCC(CC)COC(C)=O (centres undefined) | inactive
CCCCCC/C=C/CCCCCCCC(=O)O | inactive
O=C1O[C@H](CO)[C@@H](O)[C@H](O)[C@H]1O | inactive

Compound | outcome
O=C1N=C(O)CN1/N=C/c1ccc(-c2ccc([N+](=O)[O-])cc2)o1 | inactive
Nc1cc(-c2ccncc2)c[nH]c1=O | inactive
OCC1CCCO1 (centres undefined) | inactive
C[C@@H](O)[C@H]1C(=O)N2C(C(=O)O)=C(S[C@@H]3CN[C@H](C(=O)N(C)C)C3)[C@H](C)[C@H]12 | inactive
CCCCCCCCCCC=CC1CC(=O)OC1=O (centres undefined) | inactive
COC(=O)Nc1nc2ccc(Sc3ccccc3)cc2[nH]1 | inactive
OCCOCCOCCOCCO | inactive
O=C(O)c1ccc([N+](=O)[O-])cc1 | inactive
C=C(C)C(=O)OCC(CC)(COC(=O)C(=C)C)COC(=O)C(=C)C | inactive
Clc1ccc(Cl)c(Cl)c1Cl | inactive
C=C1C2CCC(C2)C1(C)C (centres undefined) | inactive
CC(C)(C)C1CCC(O)CC1 (centres undefined) | inactive
Cc1ccc(N)c(S(=O)(=O)O)c1 | inactive
O=c1c(-c2ccc(O)cc2)coc2cc(O)ccc12 | inactive
COCC(C)O (centres undefined) | inactive
CC1CC(OC(=O)c2ccccc2O)CC(C)(C)C1 (centres undefined) | inactive
CCOC(=O)/C=C\C(=O)OCC | inactive
CCCCCCCCCCCCOCC1CO1 (centres undefined) | inactive
C[C@@H]1O[C@@H](OC[C@H]2O[C@@H](Oc3c(-c4ccc(O)c(O)c4)oc4cc(O)cc(O)c4c3=O)[C@H](O)[C@@H](O)[C@@H]2O)[C@H](O)[C@H](O)[C@H]1O | inactive
